Drawing on PubChem BioAssay, this text covers composite z-score and z-score for 15 compounds.

For experiment [1], the system named is XIP peptide (Xip251-270) binding. The experiment is described as follows: XIP fragment 251-270 binding compounds – biochemical, small-molecule microarray, fluorescence 635/667 nm, 0.1 µg/mL protein, primary screen (AID 1182). Particulars: fluorescent protein binding, 635 nm, higher = more signal, called active from +8 up or from −8 down.
The test system of the next experiment is XIP peptide (Xip251-270). The experiment is described as follows: compounds binding XIP fragment 251-270 – biochemical, small-molecule microarray, fluorescence 635/667 nm, 0.5 µg/mL protein, primary screen (AID 1183). Particulars: fluorescence 635 nm, higher = more signal.
A short description of experiment [2]: blood-stage malaria parasite viability loss – strain 3D7, DAPI fluorescence, 100 nL, primary screen (AID 1184).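 Further: parasites grown inside human red blood cells in medium with human serum.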 Particulars: P. falciparum 3D7 growth, 3 d, higher = more signal.
In experiment [3] the target is Homeobox protein Hox-A13 (Mus musculus) (UniProt Q62424). The experiment is described as follows: disruptors of Hoxa13 oligonucleotide interaction – biochemical, fluorescence polarization, labeled oligonucleotide, primary screen (AID 1185). Particulars: Hoxa13:DNA binding, 15 min, higher = more signal, called active from +8 up or from −8 down.
Homeobox protein Hox-A13 (Mus musculus), sequence (Q62424 whole entry, looked up): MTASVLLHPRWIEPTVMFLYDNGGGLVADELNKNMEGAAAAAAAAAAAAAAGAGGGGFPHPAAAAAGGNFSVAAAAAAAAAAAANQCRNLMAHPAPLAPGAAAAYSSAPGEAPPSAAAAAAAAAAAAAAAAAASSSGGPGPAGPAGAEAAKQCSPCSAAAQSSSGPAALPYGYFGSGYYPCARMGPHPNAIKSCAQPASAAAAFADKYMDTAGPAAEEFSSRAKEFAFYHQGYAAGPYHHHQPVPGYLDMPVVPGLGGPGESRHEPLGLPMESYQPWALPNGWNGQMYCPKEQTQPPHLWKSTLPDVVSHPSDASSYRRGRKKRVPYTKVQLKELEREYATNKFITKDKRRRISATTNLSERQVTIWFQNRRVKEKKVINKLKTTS
A short description of experiment [4]: blockers of DNA damage checkpoint Chk1 activation – imaging, HeLa, hydroxyurea, phospho-Chk1 antibody, percent positive cells, primary screen (AID 1186). Particulars: hydroxyurea-induced phospho-Chk1 immunofluorescence imaging, higher = more signal.
Experiment [5] can be described thus: blockers of DNA damage checkpoint Chk1 activation – imaging, HeLa, hydroxyurea, phospho-Chk1 nuclear intensity, primary screen (AID 1187). Particulars: hydroxyurea-induced phospho-Chk1 immunofluorescence imaging, higher = more signal.

Active and inactive are the calls of the source. Unless noted, how the calls were made is not given here.

Turning to `C=CCC(OC(C)=O)[C@@H]1[C@@H](N(Cc2cccc3ccccc23)C(=O)c2ccc(C)cc2)c2cc(OCCCO)ccc2N1C(=O)Cc1ccc(OC)cc1` (stereo not given in full), the results for the composite z-score (in experiment [1]; with XIP peptide (Xip251-270)) were -0.262 (inactive) and -0.241, respectively. Also, the z-score in experiment [2] was -0.805; in experiment [3], -0.287 (inactive); in experiment [4], -0.446 (inactive); in experiment [5], -0.126 (inactive).

For `COC(=O)C1=CC(CCCO)=CC(C2CC2)N(Cc2sc3ccccc3c2Cl)C=C1C(=O)OC` (stereo not given), the composite z-score in experiment [1] was 0.827 (inactive); in the experiment on XIP peptide (Xip251-270) it was 0.793. In addition, the z-score is -2.02 in experiment [2], -5.27 (inactive) in experiment [3], 0.0745 (inactive) in experiment [4] and 0.263 (inactive) in experiment [5].

As to `CCOC(=O)C[C@H]1[C@H](OC(=O)c2ccccc2-c2ccccc2)[C@@H](NC(=O)Cc2ccc(OC)cc2)c2cc(OCCCO)ccc2N1C(=O)c1ccccc1`, the composite z-score in experiment [1] is 0.277 (inactive); with XIP peptide (Xip251-270), 0.127. Also, the z-score was -1.6 in experiment [2], -3.88 (inactive) in experiment [3], 0.422 (inactive) in experiment [4] and 0.137 (inactive) in experiment [5].

On to `COc1ccc(C(=O)Nc2cccc(CN3C(=O)[C@@]4(O[C@@H](CCn5cc(CCO)nn5)[C@H]([Si](C)(C)c5ccc(OC)cc5)[C@H]4C)c4ccccc43)c2)cc1`, for which the composite z-score in experiment [1] is 0.201 (inactive); in the experiment on XIP peptide (Xip251-270), 0.393. The z-score in experiment [2] was -2.65; in experiment [3], -3.85 (inactive); in experiment [4], 0.103 (inactive); in experiment [5], 0.199 (inactive).

Take `Cc1ccc(S[C@]2(C(=O)NC3CC3)CC(=O)N(C3CCCCC3)[C@@H]2c2ccc(CO)cc2I)cc1`: the composite z-score in experiment [1] is 1.01 (inactive); with XIP peptide (Xip251-270), 0.784. Also, the z-score in experiment [2] is -1.34; in experiment [3] it was -4.11 (inactive); in experiment [4], -0.0105 (inactive); in experiment [5], 0.06 (inactive).

As for `O=C1c2ccccc2[C@@]2(Cc3ccccc3N(Cc3ccccc3)C2=O)[C@H](c2ccc(CO)cc2)N1C1CCCCC1`, the composite z-score was -0.204 (inactive) in experiment [1] and 0.299 with XIP peptide (Xip251-270). The z-score was -0.0438 in experiment [2], -1.21 (inactive) in experiment [3], 0.0191 (inactive) in experiment [4] and 0.359 (inactive) in experiment [5].

With `COCCOC(=O)N1C(=O)[C@@]2(c3cc(C#CCNC(N)=O)ccc31)[C@H](c1ccccc1OCCO)N1[C@H](c3ccccc3)[C@H](c3ccccc3)OC(=O)[C@H]1[C@@H]2C(N)=O`, the composite z-score in experiment [1] is -0.0949 (inactive); in the experiment on XIP peptide (Xip251-270), 0.467. Moreover, the z-score was -0.585 in experiment [2], -2.6 (inactive) in experiment [3], 0.0842 (inactive) in experiment [4] and -0.266 (inactive) in experiment [5].

On to `COc1ccc(CCNC(=O)[C@@]2(Sc3ccc(C)cc3)CC(=O)N(Cc3ccccc3Cl)[C@@H]2c2ccc(CO)cc2I)cc1`, for which the composite z-score in experiment [1] is 0.259 (inactive); with XIP peptide (Xip251-270), 0.391. Also, the z-score is -0.694 in experiment [2], -2.24 (inactive) in experiment [3], 0.351 (inactive) in experiment [4] and 0.606 (inactive) in experiment [5].

With `[N-]=[N+]=NCc1ccccc1[C@@H]1OC(c2ccc(OCCCO)cc2)=N[C@]1(Cc1ccccc1N=[N+]=[N-])C(=O)NCc1ccccc1`, the composite z-score in experiment [1] is 0.304 (inactive); with XIP peptide (Xip251-270), 0.442. Further, the z-score in experiment [2] was -2.29; in experiment [3], 1.76 (inactive); in experiment [4], -0.76 (inactive); in experiment [5], -0.767 (inactive).

For the compound `CC(C)(C)N1CC=CC23O[C@@H]4C=CCOC(=O)[C@@H]4[C@H]2C(=O)N(CCCCCO)[C@@H]3C1=O` (stereo not given in full), the composite z-score in experiment [1] was 0.295 (inactive); in the experiment with XIP peptide (Xip251-270), -1.13. Further, the z-score is -0.366 in experiment [2], -4.43 (inactive) in experiment [3], 0.241 (inactive) in experiment [4] and -0.459 (inactive) in experiment [5].

In the case of `Cc1cc(C)c(C(O)C2C=CC3C(=O)N(C)C(=O)C3N2Nc2ccccc2)c(C)c1` (stereo not given), the figures for the composite z-score (in experiment [1]; in the experiment on XIP peptide (Xip251-270)) were -0.0222 (inactive) and 0.794, respectively. The z-score was 0.642 in experiment [2], -2.71 (inactive) in experiment [3], 0.195 (inactive) in experiment [4] and -0.137 (inactive) in experiment [5].

As for `CC(C)N1CC=CC23O[C@@H]4C=CCOC(=O)[C@@H]4[C@H]2C(=O)N(CCO)[C@@H]3C1=O` (stereo not given in full), the figures for the composite z-score (in experiment [1]; in the experiment with XIP peptide (Xip251-270)) were -0.145 (inactive) and -0.014, respectively. Further, the z-score in experiment [2] is 0.74; in experiment [3], -2.98 (inactive); in experiment [4] it was -0.514 (inactive); in experiment [5], -0.419 (inactive).

`COC(=O)C[C@H]1O[C@]2(C(=O)N(Cc3ccccc3)c3ccc(NC(C)=O)cc32)[C@@H](C)[C@@H]1[Si](C)(C)c1ccc(OC)cc1`: the values for the composite z-score (in experiment [1]; with XIP peptide (Xip251-270)) were 0.337 (inactive) and 0.27, respectively. The z-score was -3.05 in experiment [2], -3.04 (inactive) in experiment [3], 0.918 (inactive) in experiment [4] and 0.536 (inactive) in experiment [5].

On to `NCCCCCCNC(=O)[C@H]1C[C@H]2C(=O)NCC(=O)N2[C@H]1c1cccc(OCCO)c1`, for which the figures for the composite z-score (in experiment [1]; in the experiment on XIP peptide (Xip251-270)) were 2.26 (inactive) and 0.814, respectively. Besides, the z-score in experiment [2] is 0.005; in experiment [3], -2.07 (inactive); in experiment [4], 0.234 (inactive); in experiment [5], 0.495 (inactive).

For `CCCC[C@@H]1C[C@H]1[C@@H](NC(=O)c1ccc(-c2ccccc2)cc1)c1ccc(-c2ccccc2)cc1`, the composite z-score is 0.0014 (inactive) in experiment [1] and -0.532 in the experiment with XIP peptide (Xip251-270). The z-score in experiment [2] is -1.05; in experiment [3], -1.24 (inactive); in experiment [4] it was 0.558 (inactive); in experiment [5], 0.394 (inactive).
